Test results as given in the supplement of paper PMC3334620.
The full ranking holds about 33,000 sequences; the median of “E-score (-0.5 to 0.5)” is about -0.015, and the highest 2% start at about 0.3. Shown is part of a subset that was picked to be rich in the highest values.

Target: T1, Abf1 (UniProt P14164)
T1 sequence: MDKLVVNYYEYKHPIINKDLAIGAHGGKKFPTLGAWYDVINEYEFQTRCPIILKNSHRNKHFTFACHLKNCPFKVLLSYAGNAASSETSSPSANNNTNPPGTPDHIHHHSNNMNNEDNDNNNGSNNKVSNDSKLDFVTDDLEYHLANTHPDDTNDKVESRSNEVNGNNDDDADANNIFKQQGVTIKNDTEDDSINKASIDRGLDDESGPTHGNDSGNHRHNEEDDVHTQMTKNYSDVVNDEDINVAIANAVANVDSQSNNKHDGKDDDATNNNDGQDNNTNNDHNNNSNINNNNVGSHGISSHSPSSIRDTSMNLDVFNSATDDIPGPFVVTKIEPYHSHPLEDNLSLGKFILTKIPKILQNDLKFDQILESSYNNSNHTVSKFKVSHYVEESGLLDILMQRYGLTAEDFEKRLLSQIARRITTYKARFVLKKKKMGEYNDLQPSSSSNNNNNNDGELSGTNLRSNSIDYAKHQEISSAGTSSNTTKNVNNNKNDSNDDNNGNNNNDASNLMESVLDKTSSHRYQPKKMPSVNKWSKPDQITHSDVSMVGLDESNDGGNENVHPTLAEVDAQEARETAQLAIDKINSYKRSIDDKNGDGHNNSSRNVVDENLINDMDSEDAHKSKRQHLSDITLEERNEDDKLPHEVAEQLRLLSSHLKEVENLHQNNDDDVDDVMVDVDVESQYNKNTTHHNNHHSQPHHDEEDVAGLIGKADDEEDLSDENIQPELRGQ
Assay: PBM E-score (8-mer binding enrichment) (E-score (-0.5 to 0.5)); higher = stronger / more preferred TF binding
Conditions: protein concentration: 200 nM; construct: GST-full length
Method: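 Universal 'all 10-mer' protein binding microarrays (Agilent AMADID 015681) probed with GST-tagged S. cerevisiae TFs (full-length or DBD) made by in vitro transcription/translation (PURExpress), about 100-200 nM. Bound TF was detected with fluorescent anti-GST. Each ungapped 8-mer (which stands for itself and its reverse complement) is scored by the PBM enrichment score (E-score), a modified Wilcoxon-Mann-Whitney statistic from -0.5 to +0.5, computed with the Universal PBM Analysis Suite. Scale: above 0.35 generally sequence-specific binding.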

| Sequence | PBM E-score |
| --- | --- |
| CCTAAACA | -0.224 |
| ACACCAAT | 0.0514 |
| CGCCGTCA | 0.199 |
| CCGATATC | 0.21 |
| AATCACGG | 0.213 |
| ACGTAAAA | 0.317 |
| GGTGACTA | 0.149 |
| AAATACGT | 0.039 |
| ATAACGGG | 0.0588 |
| ATTAGTGG | 0.1 |
| AATTTCGT | 0.36 |
| ATGGTTTC | -0.0221 |
| AAGCTCTC | -0.125 |
| GTTAGCAA | 0.104 |
| ATACGAAG | 0.328 |
| AACGATAT | 0.385 |
| AATTATCA | 0.34 |
| CGATGATC | 0.287 |
| AAGAAAAA | -0.0775 |
| ATGTGAAG | 0.164 |
| CGTAGAAG | 0.222 |
| AAAGCCTT | -0.219 |
| GATATACA | 0.111 |
| CAGTGAAA | 0.0736 |
| CGTAGGAG | 0.134 |

| Sequence | PBM E-score |
| --- | --- |
| TACGTTAA | 0.132 |
| GATGTCAA | -0.0282 |
| ACGGGTGG | 0.0777 |
| ACGATACT | 0.285 |
| ACGACGTG | 0.232 |
| AGTACGAT | 0.106 |
| CGCTCTAA | 0.108 |
| ACGTCACG | 0.326 |
| AGGGAACT | -0.244 |
| CGACGACA | 0.311 |
| AGACGGCT | -0.0258 |
| AATTCCAC | 0.0539 |
| ATGCACGG | 0.258 |
| TATCGCGA | 0.34 |
| AAATGACA | 0.358 |
| AAGTGACT | 0.328 |
| CGTACACC | -0.0081 |
| CGGATGAA | 0.211 |
| AAACGGTG | 0.129 |
| ACGACGCA | 0.262 |
| GGATCACC | 0.247 |
| GCGGAAAC | -0.206 |
| GGTCCCAA | -0.136 |
| GCGTCACA | 0.02 |
| CGGTCGCC | -0.00137 |

| Sequence | PBM E-score |
| --- | --- |
| CGTACAGC | -0.0515 |
| CGTCTCTC | 0.162 |
| AAACGAAA | 0.159 |
| CCCAAAAG | -0.135 |
| GCACCCAA | -0.239 |
| CATCACGC | 0.191 |
| CTGTCACC | 0.174 |
| CCGTGAAG | 0.136 |
| ATCATTAC | 0.262 |
| ACGTACGG | 0.328 |
| AAAATGAC | 0.297 |
| ATGTACGA | 0.444 |
| CTGGGTAA | -0.0825 |
| AACTCCTG | -0.177 |
| CGTTATCA | 0.205 |
| AAGCGGGC | -0.381 |
| ACACGGCG | 0.305 |
| GACATTTA | 0.0126 |
| CGTATATA | 0.357 |
| GTAAAGAA | 0.113 |
| GGGTACGA | 0.0568 |
| CCTGCGTC | -0.22 |
| AATATCGG | 0.187 |
| AGTAGAGC | -0.168 |
| GCATGTCA | 0.225 |

| Sequence | PBM E-score |
| --- | --- |
| CCGCCATC | -0.26 |
| AATGTCGG | -0.0313 |
| CAAAGTGA | 0.28 |
| AGGGTGAA | -0.209 |
| ATACGGTC | 0.26 |
| CAAATAGA | 0.0564 |
| ATAAGGCA | 0.14 |
| ATTGTCAG | 0.141 |
| CCCGCTCG | -0.0943 |
| GATTATCC | 0.152 |
| GCGTGCAA | 0.0992 |
| ATATTAAA | 0.33 |
| CGGCAGAG | -0.193 |
| ACCGTTTC | 0.0554 |
| CTGATCTA | -0.106 |
| CTTCTATC | 0.0251 |
| TCTACCAA | -0.0268 |
| CATTTTGG | 0.124 |
| CACACGGA | 0.0992 |
| CGTATATC | 0.255 |
| CGTTCAGA | 0.0456 |
| ACACTCAA | 0.123 |
| AGTCACTG | 0.0546 |
| CGTTTGGC | 0.0893 |
| AATCATCA | 0.317 |

| Sequence | PBM E-score |
| --- | --- |
| CATTCGCC | 0.0362 |
| CCCGTGCA | 0.0856 |
| ACGTGACA | 0.355 |
| AGATGATA | 0.364 |
| CGTGATCC | -0.0112 |
| GTGATTTA | 0.317 |
| AATATCAG | 0.119 |
| ACCACGCT | -0.0224 |
| GAAATGAC | 0.312 |
| GACGCCTC | -0.0456 |
| GAGCCGTA | 0.347 |
| AATTCACT | -0.102 |
| CATCGTCC | 0.137 |
| GCCCCTTA | -0.138 |
| GGTGCACA | -0.05 |
| ACACTGGG | -0.134 |
| GGTACAGA | 0.00644 |
| CATTCGTC | 0.222 |
| ATTATCAA | 0.193 |
| CTAGGAAG | -0.18 |
| AACGATAG | 0.265 |
| TGATAACA | 0.341 |
| AACTGAGA | 0.0232 |
| GAAACCGC | -0.15 |
| CCCGGAAC | -0.125 |

| Sequence | PBM E-score |
| --- | --- |
| CCAAACCG | -0.0285 |
| CATCCGGG | -0.161 |
| TGTATAAA | 0.116 |
| ATAAACGG | 0.273 |
| CTCACGTC | 0.0288 |
| GGGTGACA | 0.257 |
| AAAGAGAG | -0.214 |
| GAGTGTCC | -0.0553 |
| CGGTGAAA | 0.186 |
| ATTACGTA | 0.372 |
| GCCCACGA | 0.019 |
| ATCGAAAA | 0.0388 |
| TGTCGTAA | 0.103 |
| ATAGTGGG | -0.075 |
| GACGTAGA | 0.0745 |
| ACACGTGA | 0.237 |
| GGTTAACA | -0.138 |
| CCCGGGCC | -0.304 |
| CGACGGTC | 0.173 |
| GGGATACA | -0.0572 |
| GCATGACA | 0.207 |
| CGTACTAC | 0.274 |
| AAAGGGTA | -0.0845 |
| CCATCGCA | -0.0576 |
| AATTCGTA | 0.307 |

| Sequence | PBM E-score |
| --- | --- |
| GTAATGCA | -0.123 |
| ACGACGAC | 0.292 |
| TCGTACCA | 0.322 |
| CGCATTTC | -0.0669 |
| GGGGAATA | -0.112 |
| TCATGAAA | 0.00026 |
| GTAAGCAA | 0.0905 |
| GCCTTACC | -0.255 |
| AATTAATA | 0.302 |
| AGTGATGA | 0.366 |
| ATCGCATC | 0.0782 |
| GCACGAGA | 0.178 |
| CGATACCA | 0.018 |
| ACATGTCA | 0.221 |
| AGGCCCTA | -0.113 |
| TCATGTCA | 0.332 |
| AGTGACAA | 0.439 |
| CACGGCGC | 0.139 |
| AATCATAT | 0.191 |
| ATGACATA | 0.401 |
| GATGCCAC | 0.049 |
| CGACATCC | 0.121 |
